Among the test systems are NCI-H23 lung; NCI-H226 lung; NCI-H322M lung; HOP-62 NSCLC; NCI-H460 lung; HOP-92 NSCLC; NCI-H522 lung; A549/ATCC NSCLC; 786-0 renal; COLO 205 colon; DU-145 prostate; K-562 leukemia; MALME-3M melanoma; MDA-MB-231 breast; RXF 393 renal; SF-268 CNS; SF-295 CNS; SF-539 CNS; UACC-257 melanoma.
Holding throughout (assay): NCI-60 one-dose screen, 48 h (100 = growth as untreated, 0 = no growth, -100 = all killed)
Holding throughout (conditions): 10 µM unless noted

This is part of a sample that, as a whole, favours compounds with a hit. Of some 83,000 tested, about 20% had one in any assay.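 Treatment: one concentration, 48 hours, 96-well format. Scoring: percent growth, with anything below 10 considered active.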 Unmarked numbers belong to inactive results. Activity calls are given as the source filed them.

On to `COc1ccc(-c2cc(-c3ccc(Nc4nc(Nc5ccccc5)nc(Nc5ccc(Cl)cc5)n4)cc3)nc(N)n2)cc1`, for which the growth was 56.6% in the assay on NCI-H23 lung; 81.2% with NCI-H226 lung; 83.3% with NCI-H322M lung; 57.2% with HOP-62 NSCLC; 61.6% with NCI-H460 lung; 37.6% with HOP-92 NSCLC. In addition, the growth is 76.3% in the assay with NCI-H522 lung; 79.5% with A549/ATCC NSCLC; 51.5% in the assay on 786-0 renal; 68.4% in the assay with COLO 205 colon; 100% with DU-145 prostate; 23.7% with K-562 leukemia. Moreover, the growth in the assay on MALME-3M melanoma is 79.2%; in the assay on MDA-MB-231 breast, 49%; in the assay with RXF 393 renal, 75.6%; with SF-268 CNS it was 75.8%; with SF-295 CNS, 64.1%; in the assay on SF-539 CNS, 76.9%. Further, the growth in the assay with UACC-257 melanoma was 77.1%.

As for `Cc1nc(Nc2ccc(NC(=S)Nc3ccccc3)cc2)nc2nc(Nc3cccc(Cl)c3)[nH]c(=O)c12`, the growth in the assay with NCI-H23 lung was 92.4%; with NCI-H226 lung, 99.2%; with NCI-H322M lung, 183%; in the assay with HOP-62 NSCLC, 91.7%; in the assay on NCI-H460 lung, 114%; with HOP-92 NSCLC, 60.4%. The growth in the assay on NCI-H522 lung is 34.4%; with A549/ATCC NSCLC it was 86.1%; in the assay with 786-0 renal it was 98.7%; in the assay on COLO 205 colon, 122%; in the assay with DU-145 prostate, 123%; with K-562 leukemia it was 71.8%. For the same compound, the growth in the assay with MALME-3M melanoma is 120%; with MDA-MB-231 breast, 84.7%; in the assay on RXF 393 renal, -12.9% (active); in the assay with SF-268 CNS, 104%; in the assay on SF-295 CNS, 116%; with SF-539 CNS, 67.5%. Moreover, the growth in the assay with UACC-257 melanoma is 98.9%.

Consider `CCCCC1COc2cccc3c(SCC(=O)N(C)c4cccc(Cl)c4)cc[n+]1c23` (stereo unspecified), for which the growth is 99.9% with NCI-H23 lung; 103% in the assay on NCI-H226 lung; 107% in the assay with NCI-H322M lung; 109% with HOP-62 NSCLC; 113% in the assay on NCI-H460 lung; 113% in the assay on HOP-92 NSCLC. The growth was 96.9% in the assay with NCI-H522 lung; 109% in the assay with A549/ATCC NSCLC; 107% with 786-0 renal; 110% in the assay with COLO 205 colon; 120% with DU-145 prostate; 97.8% in the assay with K-562 leukemia. Moreover, the growth in the assay on MALME-3M melanoma was 104%; with MDA-MB-231 breast, 101%; in the assay with SF-268 CNS, 118%; in the assay on SF-295 CNS, 99.3%; in the assay on SF-539 CNS it was 97.5%; with UACC-257 melanoma, 113%.

In the case of `Clc1ccc(-c2cn(-c3ccccc3)c(-c3ccccc3)n2)cc1`, the growth in the assay with NCI-H23 lung is 85.2%; with NCI-H226 lung, 80.9%; in the assay with NCI-H322M lung it was 95.9%; in the assay with HOP-62 NSCLC, 76.9%; in the assay with NCI-H460 lung it was 104%; in the assay on HOP-92 NSCLC, 68.7%. Moreover, the growth was 55.2% in the assay on NCI-H522 lung; 71.3% with A549/ATCC NSCLC; 81.3% in the assay on 786-0 renal; 107% with COLO 205 colon; 93.9% in the assay with DU-145 prostate; 18.4% with K-562 leukemia. The growth is 111% with MALME-3M melanoma; 98.9% in the assay on MDA-MB-231 breast; 132% in the assay with RXF 393 renal; 96.9% in the assay with SF-268 CNS; 98.8% in the assay with SF-295 CNS; 102% with SF-539 CNS. Also, the growth in the assay with UACC-257 melanoma is 173%.

Turning to `O=[N+]([O-])c1cccc(/C=C/c2ccccn2)c1`, the growth in the assay on NCI-H23 lung was 76.1%; with NCI-H226 lung it was 74.9%; with NCI-H322M lung, 134%; with HOP-62 NSCLC, 73.2%; in the assay on NCI-H460 lung, 91%; with HOP-92 NSCLC, 34.7%. Further, the growth in the assay on NCI-H522 lung was 72.1%; in the assay with A549/ATCC NSCLC it was 73.5%; in the assay on 786-0 renal, 53.3%; with COLO 205 colon it was 105%; in the assay with DU-145 prostate, 78.3%; in the assay with K-562 leukemia, 67.4%. Moreover, the growth in the assay with MALME-3M melanoma is 114%; in the assay on MDA-MB-231 breast it was 87.3%; in the assay on RXF 393 renal, 69.3%; in the assay with SF-268 CNS, 76.9%; in the assay with SF-295 CNS it was 71.1%; in the assay on SF-539 CNS, 68.6%. In addition, in the assay with UACC-257 melanoma, the growth is 102%.

`O=C1CC(c2ccc3c(c2)OCO3)Nc2cc3c(cc21)OCO3` (stereo unspecified): the growth in the assay on NCI-H23 lung was 44.5%; in the assay on NCI-H226 lung it was 64.5%; in the assay with NCI-H322M lung it was 57.5%; with HOP-62 NSCLC, 29.7%; with NCI-H460 lung it was 5.95% (active); in the assay with HOP-92 NSCLC, 29.2%. Moreover, the growth in the assay on NCI-H522 lung was -9.02% (active); in the assay on A549/ATCC NSCLC it was 10.1%; in the assay with 786-0 renal, 30.8%; in the assay with COLO 205 colon, -27.1% (active); with DU-145 prostate, 15.3%; with K-562 leukemia, 10.2%. The growth was 75.2% with MALME-3M melanoma; 24.7% in the assay with MDA-MB-231 breast; -11.2% (active) in the assay on RXF 393 renal; 44% in the assay with SF-268 CNS; 7.59% (active) with SF-295 CNS; 6.5% (active) with SF-539 CNS. The growth with UACC-257 melanoma is 39.6%.

`COc1cc(C2CC(c3ccc(Nc4nc(Nc5ccc(F)cc5)nc(Nc5ccc(Cl)cc5)n4)cc3)=NN2C(C)=O)cc(OC)c1OC` (stereo unspecified): the growth in the assay with NCI-H23 lung is 68.8%; with NCI-H226 lung, 67.9%; with NCI-H322M lung, 84.8%; with HOP-62 NSCLC, 72.3%; in the assay with NCI-H460 lung, 77.9%; in the assay on HOP-92 NSCLC, 51.8%. Further, the growth is 73.8% in the assay on NCI-H522 lung; 50.8% in the assay on A549/ATCC NSCLC; 87.2% in the assay on 786-0 renal; 58% in the assay with COLO 205 colon; 110% in the assay with DU-145 prostate; 44.2% in the assay with K-562 leukemia. Further, the growth in the assay on MALME-3M melanoma was 67.9%; in the assay with MDA-MB-231 breast it was 77.8%; in the assay on RXF 393 renal it was 71.5%; with SF-268 CNS it was 90.4%; in the assay with SF-295 CNS, 339%; with SF-539 CNS it was 84.6%. Moreover, the growth in the assay on UACC-257 melanoma was 122%.

Consider `COc1cccc(-c2cnco2)c1OCc1c(C)c(COc2c(OC)cccc2-c2cnco2)c(C)c(COc2c(OC)cccc2-c2cnco2)c1C`, for which the growth in the assay on NCI-H23 lung is 71.5%; in the assay with NCI-H226 lung, 21.8%; with NCI-H322M lung, 70.7%; in the assay with HOP-62 NSCLC it was 42.1%; in the assay with NCI-H460 lung, 52.2%; in the assay on HOP-92 NSCLC it was -6.35% (active). The growth in the assay on NCI-H522 lung is 33.9%; in the assay on A549/ATCC NSCLC it was 51.8%; in the assay on 786-0 renal, 2.94% (active); in the assay with COLO 205 colon, 83.4%; with DU-145 prostate, 73.2%; in the assay with K-562 leukemia it was 85%. The growth with MALME-3M melanoma was 43.5%; in the assay on MDA-MB-231 breast, 30.5%; with RXF 393 renal it was 45.7%; in the assay with SF-268 CNS, 53.7%; with SF-295 CNS, 82.1%; in the assay with SF-539 CNS, 19.3%. In addition, the growth with UACC-257 melanoma was 58.4%.

These data come from PubChem BioAssay (NCI).
